Reference: the supplement of paper PMC13380429

Key:
[1] = tested on: Vero E6 infected with SARS-CoV-2; test: morphology score (similarity to uninfected cells); higher = more like uninfected cells; settings: 24 h
[2] = tested on: Vero E6 infected with SARS-CoV-2; test: SARS-CoV-2 infection rate relative to infected DMSO; higher = more infection, active = 60 or less; settings: 24 h

| SMILES | morphology score [1] | SARS-CoV-2 infection rate [2] |
| --- | --- | --- |
| COc1ccc2nc(NC(=O)Nc3ccccc3)sc2c1 [frentizole] (10 µM) | -0.0784 | 114% (inactive) |
| Nc1nc(OCc2cc(Br)cs2)c2[nH]cnc2n1 [lomeguatrib] (10 µM) | 0.19 | 104% (inactive) |
| Cc1ccnc2c1CCCC2C(N)=S (stereo unspecified) [isotiquimide] (10 µM) | 0.0559 | 113% (inactive) |
| CC(C)Cn1cnc2c1c(=O)n(C)c(=O)n2C [isbufylline] (10 µM) | -0.0146 | 106% (inactive) |
| NC1CCN(c2nc3c(cc2F)c(=O)c(C(=O)O)cn3-c2ccc(F)cc2F)C1 (stereo unspecified) [tosufloxacin] (10 µM) | -0.115 | 112% (inactive) |
| Oc1ccc2c3c1O[C@H]1c4[nH]c5c(c4C[C@@]4(O)[C@@H](C2)N(CC2CC2)CC[C@]314)C[C@@]1(O)[C@H]2Cc3ccc(O)c4c3[C@@]1(CCN2CC1CC1)[C@H]5O4 [nor-binaltorphimine] (10 µM) | -0.0703 | 114% (inactive) |
| O=C(N/N=C/c1ccc(O)c(O)c1)c1cc2ccccc2cc1O [dynasore] (10 µM) | -0.107 | 108% (inactive) |
| Cc1sc(C)c2c1CCC=C2c1c[nH]cn1 (10 µM) | 0.165 | 94% (inactive) |
| Cc1cc(Nc2nc(N[C@@H](C)c3ccc(F)cc3)c(C#N)cc2F)n[nH]1 (10 µM) | -0.0459 | 110% (inactive) |
| CC(=O)N(CC(O)CO)c1c(I)c(C(=O)NCCO)c(I)c(C(=O)NCC(O)CO)c1I (stereo unspecified) [ioxilan] (10 µM) | 0.00249 | 114% (inactive) |
| COc1cc(C=O)ccc1O [vanillin] (10 µM) | 0.0882 | 104% (inactive) |
| CCCCCN(CCCOC)C(=O)[C@@H](CCC(=O)O)NC(=O)c1ccc(Cl)c(Cl)c1 [dexloxiglumide] (10 µM) | 0.0908 | 107% (inactive) |
| COc1ccc(C(=O)c2ccccc2O)c(O)c1 [dioxybenzone] (0.833333 µM) | 0.165 | 88% (inactive) |
| O[C@@H]1[C@H](O)[C@@H](CCl)O[C@H]1n1cnc2c(NC3CC4CCC3C4)ncnc21 (mixture of isomers) [5'-chloro-5'-deoxy-ENBA-(+/-)] (10 µM) | 0.0934 | 104% (inactive) |
| CC(C)(C)NCC(O)c1cc(Cl)c(N)c(Cl)c1 (stereo unspecified) [clenbuterol] (10 µM) | -0.0972 | 110% (inactive) |
| O=C(Nc1ccccc1)[C@]12C[C@H]1/C(=N\O)c1ccccc1O2 (10 µM) | 0.246 | 79% (inactive) |
| CCCC[N+]1(C)[C@@H]2C[C@@H](OC(=O)[C@H](CO)c3ccccc3)C[C@H]1[C@@H]1O[C@@H]12 (stereo partly specified) [butylscopolamine-bromide] (10 µM) | 0.191 | 102% (inactive) |
| CC1(C)NC(=O)N(c2ccc([N+](=O)[O-])c(C(F)(F)F)c2)C1=O [nilutamide] (10 µM) | 0.15 | 108% (inactive) |
| CC(=O)NCCc1c[nH]c2ccccc12 [N-acetyltryptamine] (10 µM) | 0.0383 | 94.5% (inactive) |
| CCN(CC)C(=O)N1CCN(C)CC1 [diethylcarbamazine] (10 µM) | 0.035 | 104% (inactive) |

| SMILES | morphology score [1] | SARS-CoV-2 infection rate [2] |
| --- | --- | --- |
| CCOC(=O)C(=O)Nc1cccc(OC)c1C(N)=O (10 µM) | -0.179 | 102% (inactive) |
| CCCCOC(=O)c1ccccc1Nc1cccc(C(F)(F)F)c1 [ufenamate] (10 µM) | 0.129 | 100% (inactive) |
| C#Cc1cccc(Nc2ncnc3cc4c(cc23)OCCOCCOCCO4)c1 [icotinib] (0.833333 µM) | -0.00998 | 117% (inactive) |
| CC(C)(Sc1ccc(CCN(CCCCC2CCCCC2)C(=O)NC2CCCCC2)cc1)C(=O)O (10 µM) | 0.13 | 117% (inactive) |
| COC(=O)C1=C(C)NC(C)=C(C(=O)O[C@H]2CCN(Cc3ccccc3)C2)[C@H]1c1cccc([N+](=O)[O-])c1 [barnidipine] (10 µM) | -0.0592 | 112% (inactive) |
| CC(C(=O)O)c1ccc2c(c1)Cc1cccnc1O2 (stereo unspecified) [pranoprofen] (10 µM) | -0.152 | 122% (inactive) |
| CC1Cc2ccccc2N1NC(=O)c1ccc(Cl)c(S(N)(=O)=O)c1 (stereo unspecified) [indapamide] (10 µM) | 0.0243 | 112% (inactive) |
| CCCCN(CCCC)CC(O)c1cc(Cl)cc2c1-c1ccc(Cl)cc1/C2=C/c1ccc(Cl)cc1 (stereo unspecified) [lumefantrine] (10 µM) | 0.15 | 91.5% (inactive) |
| NC(N)=O [urea] (10 µM) | -0.168 | 114% (inactive) |
| CCCCc1nc(Cl)c(CO)n1Cc1ccc(-c2ccccc2-c2nnn[nH]2)cc1 [losartan] (10 µM) | 0.0837 | 99.5% (inactive) |
| Nc1ccn(C[C@@H](CO)OCP(=O)(O)O)c(=O)n1 [cidofovir] (10 µM) | 0.0279 | 108% (inactive) |
| Cc1ccc(Cl)c(OC[C@H](O)CNC(C)C)c1 [1-(2-chloro-5-methylphenoxy)-3-(isopropylamino)-2-propanol] (10 µM) | 0.0769 | 95.5% (inactive) |
| Oc1c(Cl)cc(Cl)c2cccnc12 [chloroxine] (10 µM) | -0.0551 | 98.5% (inactive) |
| COc1ccc2[nH]c([S@@+]([O-])Cc3ncc(C)c(OC)c3C)nc2c1 [esomeprazole] (10 µM) | -0.181 | 110% (inactive) |
| CCCc1nc(C)c2c(=O)nc(-c3cc(S(=O)(=O)N4CCN(CC)CC4)ccc3OCC)[nH]n12 [vardenafil] (10 µM) | 0.227 | 97.5% (inactive) |
| CC(=O)O[C@H]1CC[C@@]2(C)C(=CC[C@@H]3[C@@H]2CC[C@]2(C)C(c4cccnc4)=CC[C@@H]32)C1 [abiraterone-acetate] (10 µM) | -0.0503 | 112% (inactive) |
| O=C(O)/C=C\c1c[nH]cn1 [cis-Urocanic acid] (10 µM) | 0.143 | 104% (inactive) |
| Cc1cc2cc3c(C)cc(=O)oc3c(C)c2o1 [trioxsalen] (10 µM) | 0.133 | 94% (inactive) |
| C/C(=N\c1ccccc1N)c1c(C)cc(=O)n(O)c1O (10 µM) | -0.169 | 107% (inactive) |
| c1coc(-c2nnc3sc(C4CCCCC4)nn23)c1 [cardionogen-1] (10 µM) | 0.254 | 89% (inactive) |

| SMILES | morphology score [1] | SARS-CoV-2 infection rate [2] |
| --- | --- | --- |
| CCC1(c2c[nH]cn2)Cc2ccccc2C1 [atipamezole] (10 µM) | -0.114 | 112% (inactive) |
| OC[C@@H](O)[C@@H](O)CO [erythritol] (10 µM) | 0.135 | 87.5% (inactive) |
| CN1CCN(c2cccc3[nH]c(=O)oc23)CC1 [pardoprunox] (10 µM) | -0.1 | 103% (inactive) |
| CCCCCCCCCCCCCCCC[N+](C)(C)CCN(Cc1ccc(OC)cc1)c1ncccn1 [thonzonium] (10 µM) | -0.372 | 122% (inactive) |
| NC(Cc1ccc(I)cc1)C(=O)O (stereo in doubt) [4-iodo-L-phenylalanine] (10 µM) | 0.202 | 105% (inactive) |
| CC(C)(Cc1c[nH]c2ccc(Cl)cc12)NCCOc1ccccc1OCC1CC1 (0.833333 µM) | 0.193 | 110% (inactive) |
| Cc1c(NC(=O)c2cccnc2)c(=O)n(-c2ccccc2)n1C [nifenazone] (10 µM) | 0.0329 | 102% (inactive) |
| C[C@@H]1O[C@@H](O[C@H]2[C@H](Oc3cc(O)c(C(=O)CCc4ccc(O)cc4)c(O)c3)O[C@H](CO)[C@@H](O)[C@@H]2O)[C@H](O)[C@H](O)[C@H]1O [naringin-dihydrochalcone] (10 µM) | 0.0437 | 107% (inactive) |
| CC(NCCC(c1ccccc1)c1ccccc1)c1ccccc1 (stereo unspecified) [fendiline] (10 µM) | 0.771 | 44% (active) |
| C[S+](CC[C@H](N)C(=O)O)C[C@H]1O[C@@H](n2cnc3c(N)ncnc32)[C@H](O)[C@@H]1O (stereo partly specified) [ademetionine] (10 µM) | 0.0625 | 96.5% (inactive) |
| O=c1c(O)c(-c2ccc(O)c(O)c2)oc2cc(O)cc(O)c12 [quercetin] (10 µM) | 0.0809 | 102% (inactive) |
| CC(C)C[C@@H](NC(=O)[C@H](Cc1ccccc1)NC(=O)CNC(=O)[C@@H](C)NC(=O)[C@@H](N)Cc1ccc(O)cc1)C(=O)O (10 µM) | 0.159 | 97% (inactive) |
| OC(c1cc(C(F)(F)F)nc2c(C(F)(F)F)cccc12)C1CCCCN1 (stereo unspecified) [mefloquine] (0.833333 µM) | -0.113 | 112% (inactive) |
| O=C(CCCCCCC(=O)Nc1cccnc1)NO [pyroxamide] (0.833333 µM) | 0.0384 | 104% (inactive) |
| CC(=O)N[C@@H](CC(=O)O)C(=O)N[C@@H](CCC(=O)O)C(=O)O [spaglumic-acid] (10 µM) | 0.121 | 88.5% (inactive) |
| O=C1Nc2ccccc2C2(CCN(CCc3ccc(C(F)(F)F)cc3)CC2)O1 (10 µM) | -0.158 | 106% (inactive) |
| O=C1c2c(O)cccc2C([C@@H]2O[C@H](CO)[C@@H](O)[C@H](O)[C@H]2O)c2cc(CO)cc(O)c21 (stereo partly specified) [aloin] (10 µM) | -0.243 | 116% (inactive) |
| CN1CCN(c2ccc3nc(-c4c(N)c5c(F)cccc5[nH]c4=O)[nH]c3c2)CC1 [dovitinib] (10 µM) | -0.00197 | 102% (inactive) |
